# This is a sample that favours compounds with a hit; in the whole collection about 19% have one here.
# TDP1 cell noCPT: qHTS for Inhibitors of human tyrosyl-DNA phosphodiesterase 1 (TDP1): qHTS in cells in absence of CPT; DT40 Tdp1-/- hTDP1 cells, no CPT, ATP luminescence, 48 h; actives 15% (n = 420,000); Potency, µM (series often up to 46.2 µM), without a hit: at the top dose activity change, negative = growth inhibition, usual class: inhibitors; AID 686978, 2013; note: nearly all actives have a fitted effect of over 55% in size
#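 A cellular qHTS used chicken DT40 cells lacking endogenous Tdp1 but carrying stably transfected human TDP1. Compounds were applied without camptothecin, and cell growth kinetics were judged by ATP-dependent luminescence after ≥48 hr.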
# HT1080 IDH1KD tx: toxicity to HT-1080 IDH1 knockdown cells (counter line). HT-1080 IDH1 knockdown viability, ATP luminescence, 48 h. Potency, µM (series often up to 46.1 µM), for the others: top-dose activity, negative = toxicity, usual class: cytotoxic. actives 2% (n = 360,000);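 note: 0% = DMSO wells and -100% = cell-free medium wells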
#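 HT-1080-IDH1KD cells (IDH1 knocked down), 750/well in RPMI with 5% FBS, treated with compound 48 h at 37 degrees C. Viability by CellTiter-Glo luminescence, normalised to DMSO and no-cell wells; concentration-response curves classed.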
# KB-3-1 tox: KB-3-1 parental cell cytotoxicity; KB-3-1 viability, CellTiter-Glo ATP luminescence, 72 h; Potency, µM (titrated, usually from 46.1 µM), actives largely listed as cytotoxic; actives 1.4% (n = 400,000); AID 1347075; note: nearly all actives have a fitted effect of over 60% in size
#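 Parental KB-3-1 adenocarcinoma cells in phenol-red-free DMEM with 10% FBS were pin-treated with compounds at several concentrations, incubated 72 h at 37 °C, and viability read by CellTiter-Glo luminescence; concentration-effect curves were fitted after normalization.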
# TDP1 cell CPT: DT40-hTDP1 cell growth loss with CPT | chicken DT40 Tdp1-/-;hTDP1 cells + 20 nM CPT, ATP luminescence, 48 h | Potency, µM (top dose mostly 46.2 µM), inactives show at the highest dose activity change, negative = growth inhibition, hits mostly inhibitors | actives 12% (n = 420,000) | AID 686979; note: nearly all actives have a fitted effect of over 55% in size
#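 Chicken DT40 Tdp1-/- cells complemented with human TDP1, 400 cells/well, exposed to compounds plus 20 nM camptothecin for at least 48 h at 37 C; viability read as ATP content by CellTiter-Glo luminescence.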
# KB-V1 cytotox: kills drug-selected multidrug resistant KB-V1 cells. KB-V1 MDR cells viability, CellTiter-Glo, 72 h. Potency, µM (series often up to 46.1 µM), actives largely listed as cytotoxic. actives 3.4% (n = 400,000); note: nearly all actives have a fitted effect of over 60% in size
#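 Drug-selected KB-V1 cells, grown in DMEM lacking phenol red with 10% FBS, receive compound titrations; after three days at 37 degrees C, surviving cell ATP is quantified by CellTiter-Glo luminescence and responses normalized and curve-fitted.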
# HT1080NT lethal: kills 2HG-producing HT-1080-NT fibrosarcoma cells; Potency, µM (top dose mostly 46.1 µM), without a hit: at the highest dose activity, negative = less viability, most hits filed as cytotoxic; actives 1.6% (n = 360,000); HT-1080-NT fibrosarcoma viability, CellTiter-Glo ATP luminescence, 48 h; AID 686970;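 note: NT is the 2HG producing partner of a matched IDH1 knockdown line; 0% = DMSO-treated cells and -100% = media-only wells without cells; nearly all actives have a fitted effect of over 55% in size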
#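 Compounds were tested in concentration-response format on HT-1080-NT cells for 48 hours at 37 degrees C. Cell viability came from CellTiter-Glo luminescence; curves were classified by r2, response magnitude and activity.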
# An asterisk follows results filed as active; i = inactive; ? = inconclusive; · = no result shown; [ ] = another dose, or the depositor's remark. Calls come from the whole dose curve; as a rule, active = well fitted curve in the direction sought with a large enough effect; inconclusive = small, poorly fitted or top-dose-only effect, or another doubt; inactive = no such curve, though single readings can be large; an effect the other way counts as inactive or inconclusive. Unless noted, % is set by controls: 0 for no effect and ±100 for the full control effect; potency is the fitted concentration of half-maximal effect.
SMILES,TDP1 cell noCPT,HT1080 IDH1KD tx,KB-3-1 tox,TDP1 cell CPT,KB-V1 cytotox,HT1080NT lethal
COc1ccc(OCc2cc(C(=O)NCCc3ccccc3)no2)c(Cl)c1,10µM*,16µM*,?,7.3µM*,?,?
CN(c1ccccc1)S(=O)(=O)c1cccc(NC(=O)c2ccc3ncsc3c2)c1,?,?,?,10µM*,?,?
CCOC(=O)[C@]12CCCC=C1N(Cc1ccc3c(c1)OCO3)C(=O)[C@H](CC(=O)NCC1CCCCC1)C2,?,?,i,?,i,?
O=C(CCCOc1ccccc1)N1CCN(c2ccc(F)cc2)CC1,18µM*,-6%,i,?,i,-2%
O=C(CCl)Nc1cccc(Oc2ccccc2)c1,2.9µM*,?,?,3.3µM*,?,?
CC(C)CC(=O)Nc1ccccc1OCc1cc(=O)n2ccccc2n1,-19%,·,·,?,·,·
COc1ccc(NC(=O)C2CC(=O)N(CCc3ccc(Cl)cc3)C2)cc1 (stereo not given),?,12%,i,?,?,4%
C=C1CCN([C@H](C(=O)NCc2ccc(OC)cc2)C(C)C)S(=O)(=O)c2ccccc21,-12%,2%,i,-18%,i,3%
CC(C)C(=O)Nc1nnc(-c2ccccc2)o1,-20%,0%,i,-17%,i,3%
CCOc1ccc(CN(C(=O)c2cc(=O)c3cc(Cl)ccc3o2)C2CCS(=O)(=O)C2)cc1 (stereo not given),?,·,i,-1%,i,·
COc1cc(NS(=O)(=O)c2ccc3[nH]c4c(c3c2)CCCCCC4)cc(OC)c1,12µM*,·,i,?,?,·
COc1cccc(CN2CCc3nc(Nc4ccc5c(c4)OCCO5)ncc3C2)c1,?,·,i,?,i,·
O=C(N/N=C/c1ccccc1[N+](=O)[O-])C(=O)N1CCCC1,-13%,12%,i,4%,i,20%
CCCn1c(N)c(C(=O)CSc2nnc(N)s2)c(=O)[nH]c1=O,-15%,-3%,i,-4%,i,0%
CCOC(=O)c1sc2nc(C)nc(N3CCCCC3C)c2c1C (stereo not given),?,-28%,i,?,i,-20%
O=C(NCC1CCCO1)C1CCC(CNS(=O)(=O)c2ccccc2)CC1 (stereo not given),-7%,2%,i,5%,i,-5%
COc1ccc(CNC(=O)CSc2ncc3c(n2)-c2cc(Cl)ccc2N(C)S3(=O)=O)cc1,-26%,·,i,?,i,·
O=C(c1ccccc1)c1nn(-c2cccc(Cl)c2)c2nc(-c3ccccc3)cc(=O)n12,?,1%,?,-30%,4.1µM*,0%
O=C(NCc1ccccc1)c1cccc(COc2ccc3c(c2)CCC3)c1,?,-9%,i,?,16µM*,-3%
CCC(=O)Nc1ccc(-c2nnc(SCc3ccccc3)n2C)cc1,-6%,·,i,-26%,i,·
CCOC(=O)[C@]12CCCC=C1N(Cc1ccc3c(c1)OCO3)C(=O)[C@H](CC(=O)NCC13CC4CC(CC(C4)C1)C3)C2,23µM*,?,?,?,?,-29%
O=C(Nc1ccc(N2CCN(C(=O)c3ccccc3)CC2)cc1)c1ccc([N+](=O)[O-])o1,1.8µM*,?,i,2.1µM*,?,7.3µM*
CCNc1nc(NCC)nc(SCCOc2ccc(C)cc2)n1,18µM*,?,?,21µM*,?,-13%
CN(C)c1nc(NCc2ccccc2)nc(SCC(=O)Nc2ccc(Cl)c(Cl)c2)n1,?,?,i,21µM*,7.3µM*,?
COc1ccc(CCNC(=O)c2ccc3c(c2)N(Cc2cc(C)ccc2C)C(=O)c2ccccc2S3=O)cc1OC (stereo not given),5.8µM*,·,i,9.2µM*,i,·
SMILES,TDP1 cell noCPT,HT1080 IDH1KD tx,KB-3-1 tox,TDP1 cell CPT,KB-V1 cytotox,HT1080NT lethal
O=S(=O)(c1ccc2nc(N3CCN(c4ccccc4F)CC3)ccc2c1)N1CCCCC1,?,-4%,i,-28%,i,1%
CCOC(=O)C1(Cc2cccc(F)c2)CCN(Cc2cn(CC)nc2C)CC1,?,-12%,i,1%,?,4%
Nc1nc(CN2CCCCCC2)nc(Nc2ccccc2)n1,-13%,1%,i,-1%,i,11%
COc1ccc(-c2c(-c3ccsc3)oc(=O)c3cc(OC)c(OC)cc23)cn1,?,17%,i,?,i,10%
COc1cccc(C2C3=C(CC(C)(C)CC3=O)Nc3cc4c(cc32)OCO4)c1 (stereo not given),-11%,-4%,i,-22%,?,-4%
COc1ccc(C(=O)NCC2(c3ccccc3)CCCC2)c(OC)c1,6.5µM*,-7%,i,9.2µM*,i,0%
Cc1ccccc1OCC(O)Cn1c(SC(C)C)nc2c1c(=O)[nH]c(=O)n2C (stereo not given),?,-1%,i,?,?,-1%
Cc1cc(C)nc(Nc2nc(C(N)Cc3ccc(C(F)(F)F)cc3)cs2)n1 (stereo not given),6.5µM*,?,?,6.5µM*,?,?
COc1ccc(S(=O)(=O)c2c(C(=O)c3ccc(C)c(C)c3)cnc3ccc(F)cc23)cc1,6.5µM*,·,i,7.3µM*,i,·
CC1(OC(=O)CCc2ccccc2)C(=O)C=C2C=C(c3ccc(C#N)cc3)N(C3CCCC3)C=C2C1=O (stereo not given),15µM*,-3%,i,23µM*,i,-6%
Cc1ccccc1NC(=O)C(=O)NCC1CCCN1S(=O)(=O)c1cccs1 (stereo not given),?,16%,i,-29%,i,16%
